The text below walks through data of PubChem BioAssay (NCATS).

Molecules are shown by their SMILES. Records with an inconclusive call do not appear. Unmarked numbers belong to inactive results. Active and inactive are the calls of the source. The call rests on the fitted dose curve; in most records, active means well fitted inhibition curve with a large enough effect; inconclusive means small, poorly fitted or top-dose-only effect; inactive means no such curve, though single readings can be large or run the other way.
Potency means the concentration at half of the fitted maximal effect.

The experiment can be described thus: BET inhibitor-based combinations targeting novel dependencies in MECOM-rearranged (r) AML: OCI-AML3 cell line (AID 2202232). Further: nearly all actives have a fitted effect of over 35% in size.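 On viability (% of control): plate controls were DMSO vehicle wells for no effect and wells without cells for full effect.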 Particulars: CellTiter-Glo luminescence, 48 h; Potency: OCI-AML3 viability; series mostly up to 46 µM; viability (% of control): at the top concentration. The procedure, abridged:
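Viability of cells (500 per well) is scored by luminescent CellTiter-Glo at 48 hr post-dosing. Eleven-point titrations are normalized to DMSO and empty controls and reduced to AUC values.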
`CN(C)CCOc1ccc(-c2nc(-c3ccc4c(c3)CC/C4=N\O)c(-c3ccncc3)[nH]2)cc1`: the Potency was 5.9 µM (active).

For `Nc1nc(Nc2ccc3c(c2)CC[C@@H](N2CCCC2)CC3)nn1-c1cc2c(nn1)-c1ccccc1CCC2`, the Potency is 18.6 µM (active).

Take `COc1ccc(-c2oc3ncnc(N)c3c2-c2ccc(NC(=O)Nc3cc(C(F)(F)F)ccc3F)cc2)cc1`: the Potency was 10.5 µM (active).

For the molecule `OC1CCC(Oc2cccc3cnc(Nc4ccc5nc[nH]c5c4)nc23)CC1` (centres undefined), the Potency is 1.48 µM (active).

Take `O=C(NC[C@H](O)CO)c1ccncc1Nc1ccc(I)cc1F`: the Potency is 0.0332 µM (active).

For the molecule `C=CCN(/C=C1\C(=O)O[C@@H](COC)[C@]2(C)C1=C(O)C(=O)C1=C2[C@@H](OC(C)=O)C[C@]2(C)C(=O)CC[C@H]12)CC=C`, the “viability (% of control)” value was 6.51%.

With `N#Cc1ccc(-c2c(-c3ncn[nH]3)sc(N3CCOCC3)c2C#N)c(F)c1`, the Potency is 5.9 µM (active).

On to `c1ccc(-c2cc(CCC3CCNCC3)c3ccccc3n2)cc1`, for which the Potency is 20.9 µM (active).

As for `COc1cc(C(=O)NC(N)=Nc2ccc(C)c(NC(=O)c3ccc(-c4ccccc4)cc3)c2)cc(OC)c1OC`, the Potency is 18.6 µM (active).

`CC(C)n1c(=O)cc(N[C@@H](C)c2ccccc2)[nH]c1=O`: the “viability (% of control)” value was 101%.

Turning to `CCN(C(=O)c1c(O)c2c(Cl)cccc2n(C)c1=O)c1ccccc1`, the Potency was 13.2 µM (active).

On to `C=C[C@@H]1CN2CCC1C[C@H]2[C@H](O)c1ccnc2ccc(OC)cc12` (some centres undefined), for which the Potency is 20.9 µM (active).

Take `COC(=O)Nc1nc2ccc(S(=O)c3ccccc3)cc2[nH]1` (centres undefined): the Potency was 26.3 µM (active).

On to `CC(=O)Nc1ccc(O)cc1`, for which the “viability (% of control)” value is 93.8%.
